From PubChem
Only some compounds are listed: those with a hit (about 14% of all), similar ones and a draw of the others.
HADH2 inh = inhibitors of human HADH2 dehydrogenase. Q99714. recombinant HADH2, NADH fluorescence, beta-hydroxybutyryl-CoA. Potency, µM (series often up to 57.1 µM), inactives show top-dose activity change, negative = inhibition, hits mostly inhibitors. 73,000 tested, 3.4% active. AID 886; also: potency is read from the fitted curve at half-maximal effect; % is scaled to controls: 0 for no effect and ±100 for the full control effect; nearly all actives have a fitted effect of over 60% in size
Target sequence (Q99714 whole entry, looked up, one chain of several): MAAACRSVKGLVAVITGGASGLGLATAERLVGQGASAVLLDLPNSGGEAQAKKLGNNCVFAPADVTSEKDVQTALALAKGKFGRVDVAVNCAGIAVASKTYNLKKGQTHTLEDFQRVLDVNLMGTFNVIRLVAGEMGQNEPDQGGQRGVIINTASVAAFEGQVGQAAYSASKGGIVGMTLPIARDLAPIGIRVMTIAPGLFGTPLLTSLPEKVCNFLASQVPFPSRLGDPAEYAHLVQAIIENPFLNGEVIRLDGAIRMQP
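Read-out: 360 nm excitation, 450 nm emission, kinetic over 4 min. Conditions: His-tagged human HADH2 20 nM, pH 9.0 Tris with Tween-20, 1 mM NAD+, 90 uM beta-hydroxybutyryl-CoA.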
CRE-bla Fsk = modulators of forskolin-stimulated CRE signaling in CHO cells | CHO CRE-bla reporter (cAMP response element driving beta-lactamase), forskolin EC10, beta-lactamase ratio | Potency, µM (series often up to 38.2 µM), inactives show top-dose activity change, negative = inhibition, most hits filed as activators | 71,000 tested, 2.5% active | AID 662; active = well fitted activation curve with a large enough effect in the signal ratio, with a control signal flat, not every such curve was filed as active; inconclusive = small, poorly fitted or top-dose-only effect, or effect the other way, or a change in a side signal; the % refers to the signal ratio; also: potency is read from the fitted curve at half-maximal effect; % of control where 0% means no effect
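Reporter-gene assay: CHO cells with beta-lactamase behind cAMP responsive elements, co-treated with compound and EC10 NKH 477 for 3 hours at 37 degrees Celsius. Activity came from the 460/530 nm CCF4 emission ratio.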
4-MU autofl = compounds fluorescent in 4-MU spectral region; compound autofluorescence, 340/450 nm, 4-MU equivalents; stronger effect = higher value; 59,000 tested, 11% active; max dye-equivalent concentration, M; in the data active = max dye-equivalent concentration above about 10 nM; inconclusive = mostly about 1.1 nM to 9.6 nM
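Compounds in 100 mM Tris, pH 8.0, sat 15 min at room temperature before fluorescence was read at 340 nm excitation/450 nm emission; a per-plate six-point 4-MU standard curve converted signals to dye-equivalent concentration at each compound concentration.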
HSD17B inhib = blocks hydroxysteroid 17-beta dehydrogenase activity; Q99714; recombinant HSD17B10, NADH fluorescence kinetic; Potency, µM (series often up to 57.1 µM), for inactives: at the top dose activity change, negative = inhibition, actives largely listed as inhibitors; 75,000 tested, 7.6% active; AID 893;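 also: the protocol describes HADH2 (HSD17B10) and not the HSD17B4 of the title; potency is read from the fitted curve at half-maximal effect; % is scaled to controls: 0 for no effect and ±100 for the full control effect; nearly all actives have a fitted effect of over 70% in size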
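20 nM HADH2, pH 9.0 Tris/Tween; cpd preinc 15 min RT; start w/ 1 mM NAD+ + 90 uM b-hydroxybutyryl-CoA; kinetic fluor ex360/em450 q30s x 4 min; delta last-first.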
A350 autofl = A350 region autofluorescence; Compound autofluorescence, 340/450 nm, Alexa 350 dye-equivalents; stronger effect = higher value; 59,000 tested, 11% active; max dye-equivalent concentration, M; in the data active = max dye-equivalent concentration above about 10 nM; inconclusive = mostly about 1.1 nM to 9.6 nM
AID923 = qHTS Assay for Allosteric/Competitive Inhibitors of Caspase-1: Spectroscopic Profiling in AFC Spectral Region; compound fluorescence, AFC spectral region (405/520 nm); 75,000 tested, 1.1% active; Potency, µM (top dose mostly 57.5 µM), without a hit: at the highest dose fluorescence increase, usual class: activators; also: potency is read from the fitted curve at half-maximal effect; 0% is about no effect
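Baseline compound fluorescence (AFC region, 405 nm ex/520 nm em) taken from the intercept of kinetic reads with 50 nM caspase-1 and 5 uM Ac-WEHD-AFC; normalized to an on-plate AFC standard curve; compounds titrated up to 57 uM.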
The depositor's hits bear a star; i = inactive; ? = inconclusive; nt = not tested or not shown; [ ] = remark or other dose. Unless noted, calls follow the shape of the dose curve; as a rule, active = well fitted curve in the direction sought with a large enough effect; inconclusive = small, poorly fitted or top-dose-only effect, or another doubt; inactive = no such curve, though single readings can be large; an effect the other way counts as inactive or inconclusive.

SMILES | HADH2 inh | CRE-bla Fsk | 4-MU autofl | HSD17B inhib | A350 autofl | AID923
C=C1CSc2nc(=O)c3c4c(sc3n21)CCC4 | -4.7% | 10.2% | nt | 6.1% | nt | 2.6%
O=C(O)c1sccc1S(=O)(=O)Nc1ccc(Cl)cc1 | 0.7% | nt | nt | -4.1% | nt | -3.5%
Cc1nc(C)c(C(=O)Nc2ccccc2-c2ccccc2)o1 | ? | 27.1% | i | -19.3% | i | 1.0%
CCSc1nnc(-c2ccc(S(=O)(=O)N3CCCC3)cc2)n1C | -24.7% | 12.1% | i | 31.6µM* | i | -0.7%
COC(=O)c1[nH]c2cc(OC)ccc2c1NC(=O)CN1CCOCC1 | -3.5% | ? | 1.2e-08M* | ? | 1.65e-08M* | 1.7%
CCN1CCCC1Cn1c(-c2ccccc2)nc2c(N3CCOCC3)nc(C)nc21 (centres undefined) | -13.1% | 5.4% | nt | 25.1µM* | nt | -1.0%
COCC(=O)N1CCC[C@@]2(CCN(c3ccncc3)C2)C1 | -1.3% | -1.5% | i | 4.6% | i | 1.8%
CCOc1ccc(NS(=O)(=O)c2ccc3[nH]cc(C(=O)NC(C)CC)c(=O)c3c2)cc1 (centres undefined) | -2.7% | ? | i | ? | i | -0.4%
O=c1cc(C(F)F)oc2c1ccc1ccccc12 | 9.5% | 14.1% | nt | 25.1µM* | nt | 0.8%
CC1(C)CO[C@H](CC(=O)O)CN1 | 6.0% | -4.6% | nt | -8.3% | nt | -0.6%
O=C(Nc1ccccn1)c1c(O)c2cccc3c2n(c1=O)CCC3 | 9.5% | -7.5% | 2.11e-08M* | 17.1% | 2.07e-08M* | 0.3%
CCCCC(CC)COC(=O)c1ccccc1C(=O)O (centres undefined) | 5.6% | -13.2% | nt | -0.6% | nt | -3.2%
Cc1cc(SCC(=O)c2ccc(Br)cc2)cc(C)[o+]1 | -28.5%[11.4 µM] | -3.3%[7.6 µM] | i | -9.2%[11.4 µM] | i | -0.8%[11.5 µM]
COc1ccc(N2CCN(/C(=N\S(=O)(=O)c3ccccc3)Nc3nc(C)cc(C)n3)CC2)cc1 | i | -3.5% | 9.85e-06M* | ? | 1.06e-05M* | 1.7%
Clc1cc(Cl)c(Cl)cc1Cl | 1.0% | -10.2% | nt | 0.5% | nt | 0.8%
COC(=O)C1=NOC2(C=C(Br)C(OC)=C(Br)C2=O)C1 (centres undefined) | 1.58µM* | nt | nt | -9.1%[11.4 µM] | nt | -0.7%[11.5 µM]
CC(=O)N1CCC[C@@]2(CCN(Cc3ccccc3)C2)C1 | 7.0% | -0.3% | i | 9.9% | i | 2.1%
CN(C)c1ccc2c(O)cc(=O)n(C)c2c1 | ? | 15.2% | 8.33e-08M* | ? | 1.1e-07M* | 6.4%
C=CCOCC1CN2C(CCC(C)C2c2ccc(Br)cc2)C(=O)O1 (centres undefined) | 3.5%[11.4 µM] | nt | nt | 8.6%[11.4 µM] | nt | -1.8%[11.5 µM]
NC(=O)c1ccccc1NC(=O)CS(=O)(=O)Cc1ccccc1 | -3.4% | 12.6µM* | i | 2.0% | i | -0.5%
c1ccc(CCn2nnnc2C(c2cccs2)N2CCOCC2)cc1 (centres undefined) | -5.1% | 0.8% | i | 5.3% | i | -0.8%
CS(=O)(=O)N1CCC[C@@]2(CCN(C(=O)Nc3cccc(C#N)c3)C2)C1 | -4.6% | -4.6% | i | 8.3% | i | 0.2%
CC(=O)OC[C@@H]1O[C@H](CCON=C(C)C)C=C[C@@H]1OC(C)=O | -6.4%[11.4 µM] | nt | nt | 5.9%[11.4 µM] | nt | 0.3%[11.5 µM]
CO[C@@H]1COC(=O)CC=C[C@@H](C)[C@@H]2C=C[C@@H](O)[C@@H](COC(=O)C/C=C\[C@H]1C)O2 | 8.6%[11.4 µM] | nt | nt | 2.6%[11.4 µM] | nt | -0.6%[11.5 µM]
NC(C(=O)NC1C(=O)N2C(C(=O)O)=C(Cl)CSC12)c1ccccc1 (centres undefined) | nt | nt | nt | ? | nt | 0.1%
SMILES | HADH2 inh | CRE-bla Fsk | 4-MU autofl | HSD17B inhib | A350 autofl | AID923
COc1ccc(NC(=O)c2cnc(C)cn2)c2ncccc12 | ? | -8.1% | i | -9.8% | i | 2.0%
Cc1ccc(-c2cc(C(F)F)n3ncc(C(=O)N4CCN5CCCC5C4)c3n2)cc1 (centres undefined) | 8.0% | ? | 3.71e-08M* | 25.1µM* | 4.21e-08M* | 3.6%
COc1nc(-c2ccc(C)cc2)ccc1-c1noc(-c2ccco2)n1 | 15.8µM* | ? | ? | 20µM* | ? | 10.8%
CCC1C(=O)n2nc(-c3ccccc3)cc2N=C1C (centres undefined) | 25.1µM* | 1.2% | i | 25.1µM* | i | 0.5%
CCn1c(SCC(=O)OC)nc2sc3c(c2c1=O)CCC3 | ? | 12.6µM* | nt | ? | nt | -0.2%
CCOC(=O)Cc1nnc(NC(=O)CSc2nnc3c4ccccc4n(C)c3n2)s1 | ? | 3.16µM* | nt | -8.1% | nt | 0.0%
COc1cccc2sc(Nc3nc(-c4ccccn4)cs3)nc12 | -15.7% | -28.3% | ? | -25.4% | ? | 1.7%
COc1ccc2c(c1)-c1ccccc1S(=O)(=O)N2C(C)=O | 38.5% | -6.7% | 7.12e-08M* | 31.6µM* | 7.21e-08M* | 1.1%
O=C1CC(Sc2nnc(-c3ccccc3)o2)C(=O)N1c1ccccc1 (centres undefined) | -24.2% | ? | i | ? | i | 1.2%
Cc1nc2ccc(C(C(F)(F)F)(C(F)(F)F)C(F)(F)F)cc2[nH]1 | i | 13.0% | 1.5e-07M* | 98.3% | 2.22e-07M* | -0.2%
CCc1ccc(CCC(=O)O)nc1 | 3.5%[11.4 µM] | ? | 2.74e-07M* | -0.7%[11.4 µM] | 2.63e-07M* | 1.2%[11.5 µM]
CNc1ncncc1-c1ccccc1C(F)(F)F | ? | -1.7% | i | ? | i | 0.7%
Cc1cc(=O)oc2cc(OC(C)C(=O)N3CCCc4ccccc43)ccc12 (centres undefined) | 13.5% | 5.4% | 3.89e-08M* | 20µM* | 4.61e-08M* | -1.3%
O=C(CSc1nc2ccccc2s1)N1CCN(C(=O)c2ccco2)CC1 | ? | -7.7% | i | -4.8% | i | -2.6%
O=C(O)CSc1n[nH]c(=O)[nH]c1=O | 9.3%[11.4 µM] | -10.0%[7.6 µM] | i | -3.4%[11.4 µM] | i | 3.2%[11.5 µM]
Cc1nnc(SCC(=O)c2ccc(S(=O)(=O)N3CCOCC3)cc2)n1-c1ccccc1 | -15.6% | 3.1% | i | -12.3% | i | 0.0%
COc1ccc2c(=O)c3c(=O)n(Cc4ccco4)c(C(C)C)nc3oc2c1 | 11.6% | -11.0% | i | -4.0% | i | -0.4%
COC(=O)CCN(c1ccccc1)S(=O)(=O)c1ccc(OC)cc1 | 5.5% | -7.5% | ? | 10.0% | 1.07e-08M* | -0.7%
CC1CCC/C(=C\Nc2ccc(O)cc2)C1=O (centres undefined) | 25.1µM* | ? | i | ? | ? | 7.7%
Cc1sc2nc(SCC(=O)N(CCO)CCO)n(C3CCCCC3)c(=O)c2c1C | 6.6% | 12.6µM* | nt | -3.7% | nt | 1.2%
CCOC(=O)C1CCN(C(=O)c2cccnc2)CC1 | 16.5% | 1.0% | i | 1.8% | i | 0.1%
